MLL AF4-AF9 inh = inhibitors of AF4 peptide binding to AF9, primary screen, biochemical, AlphaScreen, biotin-AF4 peptide, FLAG-AF9, single point; Protein AF-9 (Homo sapiens), P42568; inhibition, % at 10 µM; actives 0.47% (n = 350,000); AID 651704, 2012;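 active means every replicate reaching a set inhibition limit, whatever the replicate mean, cut at about 25% in these data; inconclusive means mean inhibition reaches that limit but some replicates miss it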;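 further: 0% = plate neutral control median and 100% = total signal loss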
dFosB activator = activators of delta FosB homodimer, primary screen, biochemical, fluorescence polarization, TAMRA-CDK5 oligo, single point. purified delta FosB; percent of positive-control signal above neutral wells. Protein FosB (Mus musculus), P13346. AID 493131, 2011. activation, % at 25 µM. actives 0.99% (n = 340,000);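 active means mean activation above about 17%, with every replicate also reaching it, limit read from the data, passing the limit was not always enough; inconclusive means only one of the two conditions met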
RAD52 inh = RAD52 DNA annealing inhibitors, primary screen, biochemical, FRET, single point, set 2; DNA repair protein RAD52 homolog (Homo sapiens), P43351; recombinant RAD52 DNA annealing, FRET fluorescence; inhibition, % at 18.7 µM; actives 0.46% (n = 360,000); AID 651710, 2012;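 active means every replicate showing at least 50% inhibition; inconclusive means mean inhibition at least 50% but not in every replicate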
Target sequence (P43351 whole entry, looked up): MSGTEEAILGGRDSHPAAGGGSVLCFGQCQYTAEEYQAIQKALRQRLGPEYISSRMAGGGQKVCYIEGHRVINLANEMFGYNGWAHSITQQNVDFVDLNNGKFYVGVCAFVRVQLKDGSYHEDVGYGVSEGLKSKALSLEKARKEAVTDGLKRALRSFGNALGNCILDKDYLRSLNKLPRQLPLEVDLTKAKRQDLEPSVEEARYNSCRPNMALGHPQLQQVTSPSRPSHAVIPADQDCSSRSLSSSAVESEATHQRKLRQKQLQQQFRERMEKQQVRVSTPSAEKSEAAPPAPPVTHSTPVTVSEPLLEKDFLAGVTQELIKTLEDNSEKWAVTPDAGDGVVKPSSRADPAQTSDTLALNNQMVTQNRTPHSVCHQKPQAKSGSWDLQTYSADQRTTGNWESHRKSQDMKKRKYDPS
RAD54 inh = inhibitors of human RAD54 branch migration, primary screen, biochemical, fluorescence, single point; RAD54 Holliday junction branch migration, FAM/BHQ fluorescence; inhibition, % at 10.4 µM; AID 602329, 2012; DNA repair and recombination protein RAD54-like (Homo sapiens), Q92698; actives 0.14% (n = 360,000);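 active means mean normalized replicate activity at least 40 and at least half of replicates scoring 40 or more; inconclusive means only one of the two criteria met; inactive means mean below 40 and under half of replicates reaching 40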;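 further: 0% = median of neutral control wells and 100% = median of positive control wells; inhibitors cause a drop in the FAM fluorescence signal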
GSIS activator = GLuc luminescence reporter in INS-1E cells, primary screen for activators of glucose-dependent secretion of insulin; INS-1E GLuc reporter insulin secretion, 2-3 h; activation, % at 16.6 µM; actives 0.61% (n = 370,000);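 active means lowest replicate activation of at least 40%, so every replicate reaches that level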;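 further: 0% = median of neutral control wells and 100% = median of IBMX positive control wells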
DENV2 CPE = inhibitors of DENV2 cytopathic effect, primary screen, cell-based, plate reader, single concentration; DENV2-infected cells, cytopathic effect rescue; CPE inhibition, % at 9.99 µM; actives 1.7% (n = 350,000); AID 651640, 2012; in the data active means CPE inhibition above about 20%, passing the limit was not always enough; inconclusive means no clear call, values can overlap the other calls; tested in BHK-21 cells;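 further: 0% = median of neutral control wells and 100% = median of positive control wells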
Active calls of the source: *; ? = inconclusive; . = not tested or not shown; ! = a repeat was not active. Compounds with a hit are over-represented: about 3.1% of the library has one in this group of screens.

SMILES | MLL AF4-AF9 inh | dFosB activator | RAD52 inh | RAD54 inh | GSIS activator | DENV2 CPE
CCNC(=O)[C@H]1[C@H](CO)[C@H]2Cn3c(ccc(-c4cncnc4)c3=O)[C@H]2N1C(=O)c1ccccc1F | 2 | . | -4 | -6 | 11 | -7
CC(=O)CSc1ccc(-c2nc3cc(C)c(C)cc3[nH]2)cn1 | -3 | -4 | -12 | . | 1 | 27*
CN(C)CC(=O)Nc1ccc2c(c1)[C@H]1C[C@H](CC(=O)N3CCCCC3)O[C@H](CO)[C@H]1O2 | 0 | . | -20 | 9 | 15 | 2
CO[C@@H](CN(C)C(=O)c1cnccn1)[C@H](C)CN([C@@H](C)CO)S(=O)(=O)c1ccc(F)cc1 | -10 | . | -9 | -5 | 9 | 27*
C[C@@H]1CN([C@H](C)CO)C(=O)c2cccc(NC(=O)c3ccncc3)c2O[C@@H]1CN(C)Cc1ccc(Oc2ccccc2)cc1 | 25* | . | -1 | -2 | -21 | 0
C[C@@H]1CN([C@H](C)CO)C(=O)CCCn2cc(nn2)CO[C@H]1CN(C)C(=O)Nc1ccc(N2CCN(C)CC2)cc1 | 1 | . | 62* | 8 | 17 | -6
O=C(C[C@@H]1CC[C@H]2[C@@H](COC[C@H](O)CN2C(=O)Nc2ccc(F)cc2)O1)NC1Cc2ccccc2C1 | -1 | . | -3 | -1 | -8 | 25*
O=C(C[C@@H]1CC[C@@H](NC(=O)c2ccc(F)cc2)[C@@H](CO)O1)NCCc1ccncc1 | -2 | . | -7 | -10 | 15 | 23*
Cc1noc(C)c1NC(=O)Nc1ccc2c(c1)C(=O)N([C@H](C)CO)C[C@H](C)[C@H](CN(C)C(=O)NC1CCCCC1)OCCCC[C@@H](C)O2 | -4 | . | 9 | 4 | 5 | 31*!
C[C@H]1CN([C@@H](C)CO)C(=O)c2cc(-c3ccncc3)cnc2O[C@H]1CN(C)C(=O)c1ccncc1 | -6 | . | -1 | 4 | 7 | -6
C[C@@H]1CN([C@@H](C)CO)S(=O)(=O)c2ccc(C#CC3CCCC3)cc2O[C@@H]1CN(C)Cc1cncnc1 | 5 | . | -4 | -2 | -21 | ?
C[C@@H]1CN([C@@H](C)CO)C(=O)Cc2cc(NC(=O)C3CCCCC3)ccc2O[C@H]1CN(C)CC1CC1 | 1 | . | 1 | 8 | 0 | 76*
CCCNc1c(NS(=O)(=O)c2cccc(C#N)c2)c(=O)oc2ccccc12 | 8 | -3 | -10 | -5 | 56* | -1
Cc1ccc(S(=O)(=O)N(C)C[C@@H]2OCc3ccccc3-c3ccccc3C(=O)N([C@H](C)CO)C[C@@H]2C)cc1 | 2 | . | 15 | 8 | -21 | 7
CCC(C)N(C(=O)CSc1nnc(-c2cccs2)n1C1CC1)C1CCS(=O)(=O)C1 (stereo not drawn) | -1 | 2 | -5 | 5 | 6 | 3
Cc1[nH]c2ccccc2c1/C=N/Nc1nc(Nc2ccccc2)nc(N2CCOCC2)n1 | . | 23* | . | 2 | -32 | .
Cc1noc(C)c1NC(=O)N(C)C[C@@H]1OCCCC[C@@H](C)Oc2ccc(NC(=O)C3CCCCC3)cc2C(=O)N([C@@H](C)CO)C[C@@H]1C | -5 | . | 5 | -3 | 6 | 25*
O=C(N/N=C/c1ccc(O)cc1)c1cc(-c2ccccc2)nc2ccccc12 | -6 | 29* | -13 | 3 | 9 | 1
Cc1noc(C)c1NC(=O)N[C@@H]1CC[C@@H](CCNC(=O)C2CCCC2)O[C@H]1CO | -2 | . | 2 | 0 | -7 | 25*
O=C(Nc1ccc(F)cc1)Nc1ccc2c(c1)[C@@H]1C[C@@H](CC(=O)N3CCOCC3)O[C@H](CO)[C@@H]1O2 | -7 | . | 11 | -8 | -14 | -8
CC(C)C#Cc1ccc2c(c1)O[C@H](CN(C)C(=O)c1ccccn1)[C@H](C)CN([C@H](C)CO)S2(=O)=O | 1 | . | 8 | 7 | -5 | -6
Cc1ccc(S(=O)(=O)N(C)C[C@@H]2Oc3ccc(NC(=O)CCC(F)(F)F)cc3C(=O)N([C@@H](C)CO)C[C@H]2C)cc1 | -1 | . | 1 | -1 | 9 | 2
Cc1ccccc1-c1ccc([C@H]2[C@@H](CO)N3CCCCN(S(=O)(=O)Cc4ccccc4)C[C@H]23)cc1 | 2 | . | 69* | -11 | -2 | -22
C(=C\c1ccc(C2[C@@H]3CN(Cc4cocn4)C[C@H]2N3)cc1)/c1ccccc1 (stereo partly drawn) | . | . | . | . | -1 | 30*!
C[C@H]1CN([C@@H](C)CO)S(=O)(=O)c2ccc(C3=CCCC3)cc2O[C@@H]1CN(C)Cc1cccc(C(=O)O)c1 | -9 | . | 7 | -7 | . | 9
SMILES | MLL AF4-AF9 inh | dFosB activator | RAD52 inh | RAD54 inh | GSIS activator | DENV2 CPE
COc1ccccc1CN1CC2(C1)[C@@H](c1ccccc1)[C@@H](CO)N2Cc1ccccc1 | . | . | . | . | -5 | .
CC(C)NC(=O)N1[C@H](CO)[C@H]2c3ccccc3N(C(=O)Nc3ccccc3)C[C@H]21 | 2 | . | 0 | 4 | -9 | 21*
COc1ccc(/C=N/Nc2cc(C)nc3ccc(OC)cc23)c(OC)c1 | 16 | -114 | 88* | 95* | 28 | -15
CCN(CC)CCCNc1nc(C)cc(COC)c1C#N | -2 | 4 | -5 | . | 6 | 45*
COc1ccc2c3c(n(C)c2c1)[C@H](CO)N(Cc1nccs1)CC31CCN(C(C)=O)CC1 | 5 | . | . | . | 3 | 27*
C[C@@H]1CN([C@@H](C)CO)C(=O)c2cc(NC(=O)Nc3cccc4ccccc34)ccc2O[C@@H](C)CCCCO[C@H]1CN(C)C(=O)C1CCCCC1 | -1 | . | -3 | 4 | 4 | 22*
C[C@H](CO)N1C[C@H](C)[C@@H](CN(C)S(=O)(=O)c2cccs2)OCCCC[C@H](C)Oc2ccc(NS(=O)(=O)c3cn(C)cn3)cc2C1=O | -2 | . | -2 | 2 | 1 | -6
O=C(CN1CCOCC1)N[C@@H]1CC[C@H](CCNC(=O)Nc2cc(F)ccc2F)O[C@@H]1CO | 0 | . | 0 | -8 | 3 | 1
CCCC#Cc1cnc2c(c1)C(=O)N([C@@H](C)CO)C[C@H](C)[C@@H](CN(C)C(=O)c1ccc(F)cc1)O2 | 1 | . | 7 | 5 | 1 | -6
COc1ccc(C(=O)Nc2ccc(N3CCN(c4ccc(OC)cc4)CC3)c(C#N)c2)cc1 | . | -10 | . | 0 | . | .
CCC(=O)N1CC2(C1)[C@@H](c1ccc(-c3ccc(F)cc3)cc1)[C@@H](CO)N2C(=O)CC | 2 | . | -13 | . | -20 | 4
